Reference: PubChem BioAssay (NCATS)
Inconclusive results are not listed. Calls of active or inactive are those of the source. Unless noted, the call rests on the fitted dose curve; in most records, active means well fitted curve in the direction sought with a large enough effect; inconclusive means small, poorly fitted or top-dose-only effect, or another doubt; inactive means no such curve, though single readings can be large; an effect the other way counts as inactive or inconclusive.

Legend:
[1] = AP1 Signaling Pathway (AID 357; active means well fitted curve in either direction with a large enough effect, not every such curve was filed as active;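 further: ME-180 reporter cells stimulated with EGF at its EC50 level; on the % scale 0 is the no-effect control and ±100 the full control effect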)
Method in brief: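 A ratiometric CCF4 readout (405 nm excitation; 460 and 530 nm emission) quantified AP-1-driven beta-lactamase in ME-180 cells after 5 h with compound and EC50 EGF; AC50 values were derived for activators and inhibitors.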

[2] = molecular target: Cytochrome P450 1A2 (Homo sapiens) (UniProt P05177); assay: p450-cyp1a2 (AID 410; calls by dose curve; further: potency means the concentration at half of the fitted maximal effect)
Sequence of Cytochrome P450 1A2 (Homo sapiens) (P05177 whole entry, looked up): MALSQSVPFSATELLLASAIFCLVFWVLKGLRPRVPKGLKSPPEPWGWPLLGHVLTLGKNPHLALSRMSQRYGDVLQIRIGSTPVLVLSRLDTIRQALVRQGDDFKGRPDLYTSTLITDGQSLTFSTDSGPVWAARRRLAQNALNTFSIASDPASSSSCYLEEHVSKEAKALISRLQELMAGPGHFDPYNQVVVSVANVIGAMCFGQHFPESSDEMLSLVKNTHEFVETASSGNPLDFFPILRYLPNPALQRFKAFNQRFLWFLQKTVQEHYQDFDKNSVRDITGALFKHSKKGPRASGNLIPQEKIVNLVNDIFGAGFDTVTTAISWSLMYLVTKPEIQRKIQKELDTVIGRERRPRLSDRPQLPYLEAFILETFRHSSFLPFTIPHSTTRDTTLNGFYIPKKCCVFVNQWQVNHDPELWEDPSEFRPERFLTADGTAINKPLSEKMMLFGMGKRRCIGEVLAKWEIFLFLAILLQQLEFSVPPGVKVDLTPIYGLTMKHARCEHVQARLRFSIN
Method in brief: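 Human CYP1A2 (20nM) demethylated Luciferin-ME at its Km (100uM) in 100mM KPO4. After 10 min compound preincubation, NADPH regeneration ran the reaction 60 min at room temperature. Luciferin was read by luminescence, normalized to 57 uM furafylline.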

[3] = NFAT Signaling Pathway (AID 444; active means well fitted curve in either direction with a large enough effect, not every such curve was filed as active;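 further: carbachol stimulus at about its EC50 of 1 µM final; on the % scale 0 is the no-effect control and ±100 the full control effect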); settings: Jurkat NFAT-bla M1, carbachol, beta-lactamase ratio, 5 h; at 17.2 µM (top of the series)
Method in brief: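 Read-out: CCF4 FRET ratio (460 nm/530 nm) after 1 h RT dye loading, used for %activity and AC50 from titration series. Cells: Jurkat NFAT-β-lactamase/M1 line, treated with compound plus 1 uM carbachol for 5 h, 37 °C.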

[4] = molecular target: Glucocorticoid receptor (Homo sapiens) (UniProt P04150); assay: GR-EFC Redistribution (AID 451; calls by dose curve; further: potency means the concentration at half of the fitted maximal effect); settings: CHO-K1 GR-EFC translocation, beta-gal luminescence, 2 h
Sequence of Glucocorticoid receptor (Homo sapiens) (P04150 whole entry, looked up, the tested form may be a part): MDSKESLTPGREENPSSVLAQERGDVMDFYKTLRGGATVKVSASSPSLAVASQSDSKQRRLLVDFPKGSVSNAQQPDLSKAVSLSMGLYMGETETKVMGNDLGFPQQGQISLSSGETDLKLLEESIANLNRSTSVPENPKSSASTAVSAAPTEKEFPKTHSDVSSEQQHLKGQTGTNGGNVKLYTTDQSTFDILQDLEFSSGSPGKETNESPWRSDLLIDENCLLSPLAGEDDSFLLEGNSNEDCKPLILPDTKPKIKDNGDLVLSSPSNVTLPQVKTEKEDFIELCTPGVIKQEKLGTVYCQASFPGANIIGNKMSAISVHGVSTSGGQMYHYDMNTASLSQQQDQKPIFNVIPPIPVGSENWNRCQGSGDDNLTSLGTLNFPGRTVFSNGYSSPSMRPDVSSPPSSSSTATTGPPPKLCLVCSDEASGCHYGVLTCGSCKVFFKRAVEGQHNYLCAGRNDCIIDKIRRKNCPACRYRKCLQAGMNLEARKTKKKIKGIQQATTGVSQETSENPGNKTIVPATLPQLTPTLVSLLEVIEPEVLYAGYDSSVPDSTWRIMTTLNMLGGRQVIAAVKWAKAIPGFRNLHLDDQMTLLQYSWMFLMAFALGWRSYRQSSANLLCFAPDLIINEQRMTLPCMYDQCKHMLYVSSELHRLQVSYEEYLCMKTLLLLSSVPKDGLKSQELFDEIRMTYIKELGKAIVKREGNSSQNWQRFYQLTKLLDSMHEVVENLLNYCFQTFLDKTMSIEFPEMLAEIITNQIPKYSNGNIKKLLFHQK
Method in brief: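 Translocation of GR-ED fusion to nuclear EA restores b-gal, read by luminescence after 1 h room-temperature detection. Engineered CHO-K1 biosensor cells, 1,000/well, exposed 2 h at 37 C to titrations up to 46 uM final.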

[5] = molecular target: Mitogen-activated protein kinase 10 (Mus musculus) (UniProt Q61831); assay: JNK3 AlphaScreen Assay (AID 530; active means well fitted curve in either direction with a large enough effect, not every such curve was filed as active;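 further: kinase came from lysate of stimulated human HepG2 cells; signal reports phosphorylation of biotinylated GST-cJun 1-79 at Ser73 with 10 µM ATP; on the % scale 0 is the no-effect control and ±100 the full control effect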)
Method in brief: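 Room-temperature AlphaScreen kinase assay; pre-activated HepG2 lysate as JNK3 source, biotin-GST-cJun(1-79) substrate, 10 uM ATP, compound 15 min preincubation.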

[6] = molecular target: 3',5'-cyclic-AMP phosphodiesterase 4B (Homo sapiens) (UniProt Q07343); assay: qHTS Assay for Inhibitors of PDE-IV (AID 607; active means well fitted activation curve with a large enough effect in the main read-out, with a control signal flat, not every such curve was filed as active; further: % of control where 0% means no effect)
Sequence of 3',5'-cyclic-AMP phosphodiesterase 4B (Homo sapiens) (Q07343 whole entry, looked up): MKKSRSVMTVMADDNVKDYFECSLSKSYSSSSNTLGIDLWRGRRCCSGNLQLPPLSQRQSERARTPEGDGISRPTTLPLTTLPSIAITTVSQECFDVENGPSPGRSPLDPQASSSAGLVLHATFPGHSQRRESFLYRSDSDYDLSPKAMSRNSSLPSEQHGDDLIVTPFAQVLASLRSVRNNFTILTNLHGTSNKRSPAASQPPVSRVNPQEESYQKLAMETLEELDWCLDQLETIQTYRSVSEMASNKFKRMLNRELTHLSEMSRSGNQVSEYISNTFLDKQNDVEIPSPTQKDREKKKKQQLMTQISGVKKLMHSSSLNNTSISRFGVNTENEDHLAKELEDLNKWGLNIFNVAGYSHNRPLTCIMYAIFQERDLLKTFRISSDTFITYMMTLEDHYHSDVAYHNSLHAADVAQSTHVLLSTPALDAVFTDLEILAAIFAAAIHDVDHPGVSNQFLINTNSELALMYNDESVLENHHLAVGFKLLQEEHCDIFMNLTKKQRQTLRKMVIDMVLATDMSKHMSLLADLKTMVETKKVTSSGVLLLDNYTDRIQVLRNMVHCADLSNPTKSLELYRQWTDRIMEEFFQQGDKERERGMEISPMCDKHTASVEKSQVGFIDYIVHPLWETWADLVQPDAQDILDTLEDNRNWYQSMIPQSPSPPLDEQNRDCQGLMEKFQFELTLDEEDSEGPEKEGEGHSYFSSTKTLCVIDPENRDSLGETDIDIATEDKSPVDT
Method in brief: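 Live HEK293 cells with a modified cyclic nucleotide-gated (CNG) channel report intracellular cAMP via membrane-potential dye fluorescence (ex 535/em 590 nm). Endogenous PDE-IV was targeted. Compounds were tested at up to 22.9 uM final; RO 20-1724 100 uM served as control.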

[7] = molecular target: Cytochrome P450 2C9 (Homo sapiens) (UniProt P11712); assay: qHTS Assay for Inhibitors and Substrates of Cytochrome P450 2C9 (AID 883); further: potency means the concentration at half of the fitted maximal effect; nearly all actives have a fitted effect of over 60% in size
Sequence of Cytochrome P450 2C9 (Homo sapiens) (P11712 whole entry, looked up): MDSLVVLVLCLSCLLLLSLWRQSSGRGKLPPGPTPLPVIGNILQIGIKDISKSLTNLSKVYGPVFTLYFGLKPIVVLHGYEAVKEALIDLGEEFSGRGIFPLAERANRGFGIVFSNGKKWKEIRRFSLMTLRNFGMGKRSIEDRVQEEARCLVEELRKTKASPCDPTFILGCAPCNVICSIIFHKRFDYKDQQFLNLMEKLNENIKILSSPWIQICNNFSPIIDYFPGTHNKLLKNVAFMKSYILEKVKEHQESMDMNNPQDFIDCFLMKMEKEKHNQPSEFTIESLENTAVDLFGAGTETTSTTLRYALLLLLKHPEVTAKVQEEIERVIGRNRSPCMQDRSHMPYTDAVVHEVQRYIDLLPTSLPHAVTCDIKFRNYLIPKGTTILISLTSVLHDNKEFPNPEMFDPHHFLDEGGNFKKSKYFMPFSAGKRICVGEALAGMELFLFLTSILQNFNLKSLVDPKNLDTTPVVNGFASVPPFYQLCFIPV
Method in brief: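 Turnover of Luciferin-H (100uM, KM) by 10nM human CYP2C9 was measured over 60 min at 37C with NADPH regeneration; inhibitors and some substrates reduce luminescence. Data normalized to sulphaphenazole 57uM.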

[8] = molecular target: Cytochrome P450 3A4 (Homo sapiens) (UniProt P08684); assay: qHTS Assay for Inhibitors and Substrates of Cytochrome P450 3A4 (AID 884); further: potency means the concentration at half of the fitted maximal effect; nearly all actives have a fitted effect of over 50% in size
Sequence of Cytochrome P450 3A4 (Homo sapiens) (P08684 whole entry, looked up): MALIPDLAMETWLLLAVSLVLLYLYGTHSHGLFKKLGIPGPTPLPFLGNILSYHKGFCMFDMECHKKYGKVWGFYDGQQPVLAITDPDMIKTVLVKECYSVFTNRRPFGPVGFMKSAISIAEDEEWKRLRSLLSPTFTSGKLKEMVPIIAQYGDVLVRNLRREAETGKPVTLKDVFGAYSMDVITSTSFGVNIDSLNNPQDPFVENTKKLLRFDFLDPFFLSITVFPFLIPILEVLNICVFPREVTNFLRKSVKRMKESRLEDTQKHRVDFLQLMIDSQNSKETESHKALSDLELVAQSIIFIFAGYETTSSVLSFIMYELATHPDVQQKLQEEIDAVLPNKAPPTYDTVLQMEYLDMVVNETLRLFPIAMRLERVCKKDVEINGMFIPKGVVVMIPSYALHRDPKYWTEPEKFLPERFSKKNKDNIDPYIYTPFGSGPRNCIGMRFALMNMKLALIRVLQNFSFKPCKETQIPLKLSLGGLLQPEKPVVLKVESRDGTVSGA
Method in brief: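 20 nM human CYP3A4 with 25 uM Luciferin-PPXE (at KM) in 200 mM KPO4, preincubated 10 min with compound; NADPH regeneration started a 60 min RT reaction. Luciferin detected by luminescence, normalized to 57 uM ketoconazole as full inhibition.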

[9] = molecular target: Cytochrome P450 2C19 (Homo sapiens) (UniProt P33261); assay: qHTS Assay for Inhibitors and Substrates of Cytochrome P450 2C19 (AID 899); further: potency means the concentration at half of the fitted maximal effect; nearly all actives have a fitted effect of over 60% in size
Sequence of Cytochrome P450 2C19 (Homo sapiens) (P33261 whole entry, looked up): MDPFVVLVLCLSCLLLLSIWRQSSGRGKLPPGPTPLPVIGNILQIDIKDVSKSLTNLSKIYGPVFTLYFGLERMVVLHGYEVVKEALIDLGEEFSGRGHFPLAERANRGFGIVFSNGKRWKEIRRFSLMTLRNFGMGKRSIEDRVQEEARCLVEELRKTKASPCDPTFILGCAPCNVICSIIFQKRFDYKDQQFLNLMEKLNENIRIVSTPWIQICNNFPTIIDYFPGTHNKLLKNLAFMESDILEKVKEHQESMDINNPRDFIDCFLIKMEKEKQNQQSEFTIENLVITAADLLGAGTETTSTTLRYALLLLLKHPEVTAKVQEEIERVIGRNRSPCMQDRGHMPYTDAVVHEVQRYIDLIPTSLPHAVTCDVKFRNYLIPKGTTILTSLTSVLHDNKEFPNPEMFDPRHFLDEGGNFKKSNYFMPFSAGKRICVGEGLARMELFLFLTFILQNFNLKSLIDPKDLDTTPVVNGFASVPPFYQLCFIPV
Method in brief: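 Reactions contain 5nM enzyme, 10uM Luciferin-H EGE (KM) and 50mM KPO4; compound preincubates 10 min at 37C, NADPH regeneration starts turnover for 60 min. Luminescence after detection reagent gives activity.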

[10] = Confirmation and Secondary Assay for Modulators of Hemoglobin Beta Chain Splicing at IVS2 654 locus (AID 910);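 further: HeLa cells stably carrying EGFP split by mutant beta-globin IVS2-654 intron; per-well total GFP intensity by laser scanning cytometry after 2-day treatment; % of control where 0% means no effect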
Method in brief: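 Readout: per-well total peak green fluorescence (488 nm ex, 500–520 nm em) from objects 5–250 µm, reflecting correct splicing of an EGFP-654 reporter. Compounds were applied for 2 days at 37 °C to overnight-plated HeLa EGFP-654 cells; controls were DMSO and 500 nM IVS2-654 PNA.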

[11] = Confirmation and Secondary Assay for Modulators of Hemoglobin Beta Chain Splicing at IVS2 705 locus (AID 930);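 further: HeLa cells stably expressing the EGFP-705 splicing reporter; GFP fluorescence per well restored by corrected splicing of the IVS2-705 intron in EGFP; % of control where 0% means no effect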
Method in brief: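 Secondary splice-site specificity test uses HeLa expressing CMV-driven EGFP interrupted by IVS2-705; cells were treated 2 days at 37C with 500 nM antisense PNA as positive control.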

[12] = molecular target: Ubiquitin carboxyl-terminal hydrolase 1 (Homo sapiens) (UniProt O94782); assay: Inhibitors of USP1/UAF1: Pilot qHTS (AID 504865);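 further: rhodamine fluorescence freed from ubiquitin-rhodamine substrate followed over time; top concentration of the series differs between compounds; on the % scale 0 is the no-effect control and ±100 the full control effect; nearly all actives have a fitted effect of over 35% in size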
Sequence of Ubiquitin carboxyl-terminal hydrolase 1 (Homo sapiens) (O94782 whole entry, looked up): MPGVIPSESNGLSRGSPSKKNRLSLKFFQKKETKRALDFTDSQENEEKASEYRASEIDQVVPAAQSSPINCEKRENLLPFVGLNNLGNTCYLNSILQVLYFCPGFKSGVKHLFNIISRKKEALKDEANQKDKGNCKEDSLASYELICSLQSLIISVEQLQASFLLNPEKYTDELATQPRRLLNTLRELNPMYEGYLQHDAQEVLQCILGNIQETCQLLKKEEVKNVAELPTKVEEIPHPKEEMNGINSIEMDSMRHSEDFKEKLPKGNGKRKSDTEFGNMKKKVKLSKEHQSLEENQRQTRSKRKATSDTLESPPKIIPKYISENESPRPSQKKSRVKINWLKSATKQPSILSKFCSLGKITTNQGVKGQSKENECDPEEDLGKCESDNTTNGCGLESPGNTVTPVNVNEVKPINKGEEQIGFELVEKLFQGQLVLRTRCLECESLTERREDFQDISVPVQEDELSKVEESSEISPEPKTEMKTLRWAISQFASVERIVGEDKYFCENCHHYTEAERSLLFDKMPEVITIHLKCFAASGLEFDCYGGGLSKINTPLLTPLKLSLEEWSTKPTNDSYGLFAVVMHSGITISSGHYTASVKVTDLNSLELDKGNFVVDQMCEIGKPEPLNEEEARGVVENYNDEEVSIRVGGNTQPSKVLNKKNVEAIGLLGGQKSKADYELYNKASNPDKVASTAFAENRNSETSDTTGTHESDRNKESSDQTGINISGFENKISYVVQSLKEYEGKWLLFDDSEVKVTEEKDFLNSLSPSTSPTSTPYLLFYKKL
Method in brief: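 USP1/UAF1 complex at 1 nM preincubated 15 min at room temperature with compound, then Ub-Rho substrate added at 150 nM final. Fluorescence (480/540 nm) read kinetically in 50 mM HEPES pH 7.8, 0.5 mM EDTA, 1 mM TCEP, 0.1 mg/ml BSA, 0.01% Tween-20.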

[13] = S16 Schwann cell viability assay (CellTiter-Glo assay) (AID 624031);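 further: cellular ATP luminescence as a viability measure; plate controls were DMSO-treated cells for no effect and cell-free wells for full effect; nearly all actives have a fitted effect of over 70% in size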
Method in brief: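 This viability control uses native rat S16 Schwann cells grown in DMEM plus 10% FBS. After a 24 h compound treatment at 37 °C, CellTiter-Glo luminescence reports ATP content, scaled against DMSO-treated and cell-free wells.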

[14] = S16 Schwann cell PMP22 intronic element firefly luciferase assay (AID 624032);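 further: plate controls were DMSO for no effect and PTC124 positive control mean for full effect; nearly all actives have a fitted effect of over 30% in size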
Method in brief: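 Luciferase reporter of PMP22 intronic-element expression in stably transfected S16 rat Schwann cells, read by ONE-Glo luminescence after 24 h compound exposure at 37 C. Activity scaled between DMSO (0%) and positive-control PTC124; concentration-effect curves quality-classified.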

[15] = S16 Schwann cell PMP22 intronic element beta-lactamase assay (AID 624044; calls by dose curve;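 further: 0% = DMSO and -100% = potassium clavulanate positive control; nearly all actives have a fitted effect of over 15% in size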)
Method in brief: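 Rat S16 Schwann cells with beta-Lac driven by a PMP22 intronic element, compound-treated 24 h at 37 °C. LiveBLAzer FRET B/G read: 460 nm normalized to potassium clavulanate vs DMSO; 535 nm FRET as viability; concentration-effect curves classified.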

[16] = Confirmatory screen GU Rhodamine qHTS for Zika virus inhibitors qHTS (AID 1347157);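 further: plate controls were no-inhibitor wells for no effect and no-enzyme wells for full effect; nearly all actives have a fitted effect of over 70% in size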
Method in brief: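 A qHTS format was used, with compound concentrations ranging up to 114 microM. Each compound was preincubated with 25 nM NS2B-NS3 protease, and the substrate was then added at 1.5 microM. Curves were fitted with a 4-parameter Hill model.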

AA1029 = assay: qHTS profiling for inhibitors of Plasmodium falciparum proliferation (AID 504749);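 further: 0% = DMSO vehicle and full inhibition = artemisinin control; nearly all actives have a fitted effect of over 60% in size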; settings: P. falciparum in erythrocytes, SYBR Green DNA, 72 h; series mostly up to 28.7 µM
Method in brief: (§1)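 Three-day growth assay of blood-stage parasites in erythrocytes (0.3% parasitemia, 2.5% hematocrit) at 37 C, 5% CO2, quantified by SYBR Green DNA staining after overnight detergent lysis.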

AS120 = assay: as above; settings: P. falciparum in erythrocytes, SYBR Green DNA, 72 h; series mostly up to 28.7 µM
Method in brief: as §1

ATS189 = assay: as above; settings: P. falciparum in erythrocytes, SYBR Green DNA, 72 h; series mostly up to 28.7 µM
Method in brief: as §1

ATS95 = assay: as above; settings: P. falciparum in erythrocytes, SYBR Green DNA, 72 h; series mostly up to 28.7 µM
Method in brief: as §1

C2A = assay: as above; settings: P. falciparum in erythrocytes, SYBR Green DNA, 72 h; series mostly up to 28.7 µM
Method in brief: as §1

CP185 = assay: as above; settings: P. falciparum in erythrocytes, SYBR Green DNA, 72 h; series mostly up to 28.7 µM
Method in brief: as §1

CP191 = assay: as above; settings: P. falciparum in erythrocytes, SYBR Green DNA, 72 h; series mostly up to 28.7 µM
Method in brief: as §1

CP192 = assay: as above; settings: P. falciparum in erythrocytes, SYBR Green DNA, 72 h; series mostly up to 28.7 µM
Method in brief: as §1

CP194 = assay: as above; settings: P. falciparum in erythrocytes, SYBR Green DNA, 72 h; series mostly up to 28.7 µM
Method in brief: as §1

CP201 = assay: as above; settings: P. falciparum in erythrocytes, SYBR Green DNA, 72 h; series mostly up to 28.7 µM
Method in brief: as §1

CP203 = assay: as above; settings: P. falciparum in erythrocytes, SYBR Green DNA, 72 h; series mostly up to 28.7 µM
Method in brief: as §1

CP211 = assay: as above; settings: P. falciparum in erythrocytes, SYBR Green DNA, 72 h; series mostly up to 28.7 µM
Method in brief: as §1

CP215 = assay: as above; settings: P. falciparum in erythrocytes, SYBR Green DNA, 72 h; series mostly up to 28.7 µM
Method in brief: as §1

CP217 = assay: as above; settings: P. falciparum in erythrocytes, SYBR Green DNA, 72 h; series mostly up to 28.7 µM
Method in brief: as §1

CP237 = assay: as above; settings: P. falciparum in erythrocytes, SYBR Green DNA, 72 h; series mostly up to 28.7 µM
Method in brief: as §1

CP238 = assay: as above; settings: P. falciparum in erythrocytes, SYBR Green DNA, 72 h; series mostly up to 28.7 µM
Method in brief: as §1

CP247 = assay: as above; settings: P. falciparum in erythrocytes, SYBR Green DNA, 72 h; series mostly up to 28.7 µM
Method in brief: as §1

CP250 = assay: as above; settings: P. falciparum in erythrocytes, SYBR Green DNA, 72 h; series mostly up to 28.7 µM
Method in brief: as §1

O=C(O)c1ccccc1-c1c2cc(Br)c(=O)cc-2oc2[c]([Hg])c(O)c(Br)cc12
active: Potency [2] 15.8 µM | Potency [7] 0.631 µM | Potency [8] 25.1 µM | Potency [9] 3.16 µM
inactive: outcome [1] | activity change, negative = inhibition [3] -24.9% | Potency [4] > 20.6 µM | outcome [5] | Potency [6] | Potency [10] | outcome [11] | Potency [12] | Potency [13] | Potency [14] | Potency [15] | Potency [16] | Potency (AA1029) | Potency (AS120) | Potency (ATS189) | Potency (ATS95) | Potency (C2A) | Potency (CP185) | Potency (CP191) | Potency (CP192) | Potency (CP194) | Potency (CP201) | Potency (CP203) | Potency (CP211) | Potency (CP215) | Potency (CP217) | Potency (CP237) | Potency (CP238) | Potency (CP247) | Potency (CP250)
